PubChem BioAssay (NCATS)
Records with an inconclusive call do not appear. The source made the active and inactive calls. Unless noted, calls come from the whole dose curve; as a rule, active = well fitted cell-killing curve with a large enough effect; inconclusive = small, poorly fitted or top-dose-only effect, or effect the other way; inactive = no such curve, though single readings can be large or run the other way.

How the values were obtained:
[1] = Quantitative High-Throughput drug screen in 47 multiple myeloma cell lines against the NCATS MIPE library collection: KMS28PE_JCRB cell viability assay (AID 1918983); note: nearly all actives have a fitted effect of over 35% in size; note: potency is the fitted concentration of half-maximal effect
How it was run: (§1)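 Inhibition of viability over 48 h was scored by ATP content (CellTiter-Glo) in 500-cell wells. Zero and full viability were defined by media-only and DMSO-only wells.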

[2] = Quantitative High-Throughput drug screen in 47 multiple myeloma cell lines against the NCATS MIPE library collection: OCIMY7_PLB cell viability assay (AID 1918987); note: nearly all actives have a fitted effect of over 65% in size; note: potency is the fitted concentration of half-maximal effect
How it was run: as §1

[3] = Quantitative High-Throughput drug screen in 47 multiple myeloma cell lines against the NCATS MIPE library collection: OCIMY5_PLB cell viability assay (AID 1918988); note: potency is the fitted concentration of half-maximal effect; nearly all actives have a fitted effect of over 65% in size
How it was run: as §1

[4] = Quantitative High-Throughput drug screen in 47 multiple myeloma cell lines against the NCATS MIPE library collection: U266_ATCC cell viability assay (AID 1919864); note: nearly all actives have a fitted effect of over 35% in size; note: potency is the fitted concentration of half-maximal effect
How it was run: as §1

[5] = Quantitative High-Throughput drug screen in 47 multiple myeloma cell lines against the NCATS MIPE library collection: XG1_PLB cell viability assay (AID 1919866); note: nearly all actives have a fitted effect of over 35% in size; note: potency is the fitted concentration of half-maximal effect
How it was run: as §1

[6] = Quantitative High-Throughput drug screen in 47 multiple myeloma cell lines against the NCATS MIPE library collection: VP6_DJ cell viability assay (AID 1919867); note: nearly all actives have a fitted effect of over 40% in size; note: potency is the fitted concentration of half-maximal effect
How it was run: as §1

[7] = Quantitative High-Throughput drug screen in 47 multiple myeloma cell lines against the NCATS MIPE library collection: RPMI8226_ATCC cell viability assay (AID 1919871); note: nearly all actives have a fitted effect of over 30% in size; note: potency is the fitted concentration of half-maximal effect
How it was run: as §1

[8] = Quantitative High-Throughput drug screen in 47 multiple myeloma cell lines against the NCATS MIPE library collection: OPM2_DSMZ cell viability assay (AID 1919872); note: nearly all actives have a fitted effect of over 30% in size; note: potency is the fitted concentration of half-maximal effect
How it was run: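 Myeloma cells (500 per well) were exposed to MIPE 4.0 compounds by pin transfer and incubated 48 hours at 37C, 5% CO2. Viability was read as ATP by CellTiter-Glo luminescence, normalised to DMSO (100%) and media-only (0%) wells.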

[9] = Quantitative High-Throughput drug screen in 47 multiple myeloma cell lines against the NCATS MIPE library collection: KMS28BM_JCRB cell viability assay (AID 1919874); note: nearly all actives have a fitted effect of over 35% in size; note: potency is the fitted concentration of half-maximal effect
How it was run: as §1

[10] = qHTS drug screen for cell cycle checkpoint inhibitors in PARPi-resistant BRCA-mutant ovarian cancer cell lines. (AID 1963452; calls by dose curve); settings: PEO1/OlaR viability, CellTiter-Glo luminescence, 96 h, stronger effect = lower value
How it was run: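 PEO1, PEO4 and PEO1/OlaR ovarian cancer cells, 600 per well, exposed 96 h at 37C to a dilution series. Viability read by CellTiter-Glo luminescence, normalized to DMSO and empty wells; activity summarized as Z-AUC.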

[11] = Quantitative High-Throughput drug screen in 47 multiple myeloma cell lines against the NCATS MIPE library collection: OPM1_PLB cell viability assay (AID 1918989); note: nearly all actives have a fitted effect of over 40% in size; note: potency is the fitted concentration of half-maximal effect
How it was run: as §1

[12] = Quantitative High-Throughput drug screen in 47 multiple myeloma cell lines against the NCATS MIPE library collection: PE2_PLB cell viability assay (AID 1919869); note: nearly all actives have a fitted effect of over 35% in size; note: potency is the fitted concentration of half-maximal effect
How it was run: as §1

[13] = Quantitative High-Throughput drug screen in 47 multiple myeloma cell lines against the NCATS MIPE library collection: PCM6_Riken cell viability assay (AID 1919870); note: nearly all actives have a fitted effect of over 30% in size; note: potency is the fitted concentration of half-maximal effect
How it was run: as §1

[14] = Quantitative High-Throughput drug screen in 47 multiple myeloma cell lines against the NCATS MIPE library collection: KMS11_JCRBsus cell viability assay (AID 1919873); note: nearly all actives have a fitted effect of over 50% in size; note: potency is the fitted concentration of half-maximal effect
How it was run: as §1

[15] = Quantitative High-Throughput drug screen in 47 multiple myeloma cell lines against the NCATS MIPE library collection: SKMM1_PLB cell viability assay (AID 1919863); settings: SKMM1 myeloma viability, CellTiter-Glo ATP, 48 h; viability: stronger effect = lower value; note: nearly all actives have a fitted effect of over 35% in size; note: potency is the fitted concentration of half-maximal effect
How it was run: as §1

[16] = Quantitative High-Throughput drug screen in 47 multiple myeloma cell lines against the NCATS MIPE library collection: UTMC2_PLB cell viability assay (AID 1919868); settings: CellTiter-Glo ATP luminescence, 48 h; viability (% of DMSO control): at 45.8 µM (top of the series) unless noted; note: potency is the fitted concentration of half-maximal effect; nearly all actives have a fitted effect of over 55% in size
How it was run: as §1

[17] = Quantitative High-Throughput drug screen in 47 multiple myeloma cell lines against the NCATS MIPE library collection: L363_DSMZ cell viability assay (AID 1918984); note: nearly all actives have a fitted effect of over 40% in size; note: potency is the fitted concentration of half-maximal effect
How it was run: as §1

[18] = Quantitative High-Throughput drug screen in 47 multiple myeloma cell lines against the NCATS MIPE library collection: KMS34_JCRB cell viability assay (AID 1918985); note: nearly all actives have a fitted effect of over 40% in size; note: potency is the fitted concentration of half-maximal effect
How it was run: as §1

[19] = Quantitative High-Throughput drug screen in 47 multiple myeloma cell lines against the NCATS MIPE library collection: XG6_PLB cell viability assay (AID 1919865); note: nearly all actives have a fitted effect of over 40% in size; note: potency is the fitted concentration of half-maximal effect
How it was run: as §1

[20] = qHTS for identification of novel therapeutic agents for treatment of microphthalmiaassociated transcription factor (MiT) renal cell carcinoma (RCC) (AID 1963991); settings: CellTiter-Glo, 48 h, stronger effect = lower value
How it was run: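 Curves over 11 concentrations were fitted to CellTiter-Glo luminescence, scaled between empty wells (0%) and DMSO (100%) viability. Cells were UOK109, UOK124 and UOK145 TFE3-fusion RCC lines at 500/well, exposed 48 hours at 37 C.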

[21] = measured here: PEO1 parental Z-AUC

Structure (SMILES): Cc1c(Cn2c(C)nc3c(C(=O)O)cc(N4CCOCC4)cc32)cccc1C(F)(F)F
- Potency [1]: inactive
- Potency [2]: 0.264 µM (active)
- Potency [3]: 8.33 µM (active)
- Potency [4]: inactive
- Potency [5]: 0.743 µM (active)
- Potency [6]: 4.18 µM (active)
- Potency [7]: inactive
- Potency [8]: inactive
- Potency [9]: inactive
- Z-AUC [10]: 0.672 (inactive)
- Z-AUC [10, 21]: 0.875
- Z-AUC ([10]; measured here: PEO4 Z-AUC): 0.3

Structure (SMILES): CCNC(=O)Nc1ccc2ncc(Nc3ccc(C)cc3)nc2n1
- Potency [1]: inactive
- Potency [11]: 7.43 µM (active)
- Potency [5]: 0.332 µM (active)
- Potency [6]: 0.662 µM (active)
- Potency [12]: 3.72 µM (active)
- Potency [13]: 0.935 µM (active)
- Potency [8]: inactive
- Potency [14]: 18.7 µM (active)

Structure (SMILES): CCCCCN(CCC12CC3CC(CC(C3)C1)C2)C(=O)NCCCc1ccncc1
- Potency [1]: 20.9 µM (active)
- Potency [2]: 16.6 µM (active)
- Potency [3]: 14.8 µM (active)
- Potency [15]: 23.5 µM (active)
- Potency [4]: 14.8 µM (active)
- Potency [16]: 18.7 µM (active)
- Potency [7]: 20.9 µM (active)
- Potency [8]: inactive
- Potency [9]: 8.33 µM (active)
- Z-AUC [10]: -0.0878 (inactive)
- Z-AUC [10, 21]: 0.162
- Z-AUC ([10]; measured here: PEO4 Z-AUC): -0.141

Structure (SMILES): COc1ccc(C=Cc2cc(OC)c(OC)c(OC)c2)cc1O
- Potency [17]: inactive
- Potency [18]: inactive
- Potency [2]: inactive
- Potency [11]: inactive
- viability [15]: 34.9% (inactive)
- Potency [4]: inactive
- Potency [19]: inactive
- Potency [5]: inactive
- Potency [6]: inactive
- Potency [12]: inactive
- Potency [8]: inactive
- Potency [14]: inactive
- Potency [9]: inactive

Structure (SMILES): CC(C)(C)c1cc(NC(=O)Nc2ccc(-c3cn4c(n3)sc3cc(OCCN5CCOCC5)ccc34)cc2)no1
- Potency [17]: inactive
- Potency [3]: 9.35 µM (active)
- Potency [19]: 0.418 µM (active)
- Potency [12]: 0.148 µM (active)
- Potency [13]: inactive
- Potency [8]: 5.26 µM (active)
- Potency [9]: inactive
- Z-AUC [10]: 1.23 (inactive)
- Z-AUC [10, 21]: 0.804
- Z-AUC ([10]; measured here: PEO4 Z-AUC): 0.987

Structure (SMILES): Cc1coc2c1C(=O)C(=O)c1c-2ccc2c1CCCC2(C)C
- Potency [17]: 0.0418 µM (active)
- Potency [3]: 14.8 µM (active)
- Potency [11]: 20.9 µM (active)
- Potency [15]: 18.7 µM (active)
- Potency [6]: 20.9 µM (active)
- Potency [7]: 2.09 µM (active)
- Potency [8]: 16.6 µM (active)
- Potency [9]: inactive
- Z-AUC [10]: 1.2 (inactive)
- Z-AUC [10, 21]: 0.989
- Z-AUC ([10]; measured here: PEO4 Z-AUC): 0.949

Structure (SMILES): C[C@]1(CO)CN(c2cc(C(=O)Nc3ccc4c(c3)-c3c(c(C(N)=O)nn3-c3ccc(F)cc3)CC4)c(Cl)cn2)C[C@@]1(C)CO
- Potency [2]: 1.87 µM (active)
- Potency [3]: 8.33 µM (active)
- Potency [11]: 3.72 µM (active)
- Potency [4]: 18.7 µM (active)
- Potency [19]: 4.18 µM (active)
- Potency [5]: 14.8 µM (active)
- Potency [6]: 16.6 µM (active)
- Potency [12]: 11.8 µM (active)
- Potency [13]: 16.6 µM (active)
- Potency [7]: 2.96 µM (active)
- Potency [14]: 3.72 µM (active)

Structure (SMILES): Cc1ccc(S(=O)(=O)Nc2cc(Cl)ccc2C(=O)Nc2nc(-c3ccccc3)cs2)cc1
- Potency [18]: 20.9 µM (active)
- Potency [11]: 4.69 µM (active)
- Potency [15]: 16.6 µM (active)
- Potency [4]: 20.9 µM (active)
- Potency [6]: 6.62 µM (active)
- Potency [12]: 5.9 µM (active)
- Potency [7]: 16.6 µM (active)
- Potency [14]: 10.5 µM (active)
- Z-AUC [10]: -0.703 (inactive)
- Z-AUC [10, 21]: -0.778
- Z-AUC ([10]; measured here: PEO4 Z-AUC): -1.08

Structure (SMILES): C[C@]12CC[C@H](O)CC1=CCC1C2CC[C@]2(C)C(n3cnc4ccccc43)=CCC12 (stereo not given in full)
- Potency [17]: inactive
- Potency [3]: 18.7 µM (active)
- Potency [11]: inactive
- viability [15]: 80.8% (inactive)
- Potency [4]: inactive
- Potency [19]: 14.8 µM (active)
- Potency [5]: inactive
- Potency [12]: inactive
- Potency [13]: inactive
- Potency [14]: inactive
- Potency [9]: inactive
- Z-AUC [10]: 0.586 (inactive)
- Z-AUC [10, 21]: 1.13
- Z-AUC ([10]; measured here: PEO4 Z-AUC): 0.642
- z-score ([20]; TFE3-RCC UOK109 viability, measured here: UOK109 Z-AUC): 0.298
- z-score ([20]; TFE3-RCC viability, measured here: UOK124 Z-AUC): 0.603
- z-score ([20]; TFE3-RCC viability, measured here: UOK145 Z-AUC): -0.0216
